Screen size: about 2,300 compounds; about 1,400 (61%) were called active. Roughly 29% stayed inconclusive and do not appear here. Calls follow the shape of the dose curve; as a rule, active = well fitted inhibition curve with a large enough effect; inconclusive = small, poorly fitted or top-dose-only effect, or effect the other way; inactive = no such curve, though single readings can be large or run the other way. The set was probably picked from earlier hits. The list shows a part of the results.
Test: Confirmation screen for delayed death inhibitors of the malarial parasite plastid, 96 hour incubation; also: nearly all actives have a fitted effect of over 60% in size
Settings: P. falciparum luciferase growth in erythrocytes; series mostly up to 28.7 µM
Description: The goal of this screen is to discover new antimalarial compounds that act by inhibiting the development of the apicoplast in the malarial parasite Plasmodium falciparum. The biochemical processes that make this organelle essential for erythrocytic stage parasites are not well understood. However, antibiotics, such as azithromycin and tetracycline, which target the apicoplast translational machinery, have a potent antimalarial effect. […] We have developed a cell-based assay that measures parasite growth based on the expression of an integrated copy of a firefly luciferase reporter. To detect small molecules that cause this "delayed death phenotype, erythrocytes infected with the luciferase-expressing parasites were incubated with compounds for either one or two generations, corresponding to 48 and 96 hours, respectively. Compounds that inhibit parasite growth in the second generation, but not the first, should be enriched in antimalarials that target the apicoplast. Growth inhibition is detected by a decrease in luciferase activity. MLPCN Grant: R21 NS059500 Assay Provider: David Fidock and Eric Ekland, Columbia University Keywords: NIH Roadmap, MLPCN, MLI, MLSMR, qHTS, NCGC, qHTS, malaria, luciferase, viability
Four microliters of culture medium (RPMI 1640 with 0.5% w/v Albumax (GIBCO), 24 mM sodium bicarbonate and 10 ug/mL gentamycin) were dispensed by a Multi-drop Combi into white solid 1536-well plates (Grenier) and 23 nL compound was added by a pin tool. Four microliters of infected erythrocytes (2% hematocrit, 0.1% parasitemia final concentration) in culture medium were dispensed and the plates incubated for 96 hours at 37 C in 5% CO2. Two microliters of luciferase detection reagent was added and luminescence was detected by a ViewLux (PerkinElmer) reader
Potency is read from the fitted curve at half-maximal effect.

Row | Structure (SMILES) | Potency
1 | CN1/C(=C\C(=O)CSc2cccc[n+]2[O-])C(C)(C)c2ccccc21 | 15.8 µM (active)
2 | O=C(COc1ccc(Cl)cc1)Nc1cc(S(=O)(=O)N2CCCCC2)ccc1N1CCCCC1 | 5.01 µM (active)
3 | O=C(CCCN1C(=O)/C(=C\c2cccs2)SC1=S)Nc1ccc(O)cc1 | 3.98 µM (active)
4 | CCC(C)[C@H](NC(=O)NCCCOC(C)C)C(=O)OC (stereo partly drawn) | inactive
5 | Clc1cccc(Cl)c1C[n+]1ccc2ccccc2c1 | 1.26 µM (active)
6 | COc1ccc(NC(=S)N(CCCN2CCCCCC2)Cc2cccs2)cc1 | 11.2 µM (active)
7 | CN(CCNC(=O)c1ccc(CS(=O)(=O)c2ccc(Br)cc2)o1)CCc1ccccc1 | 2 µM (active)
8 | COc1ccc(/C=C/C(=O)c2ccc([N+](=O)[O-])o2)cc1OC | 11.2 µM (active)
9 | Cc1c(CC(=O)N2C[C@H]3C[C@@H](C2)c2cccc(=O)n2C3)c(=O)oc2cc3occ(C(C)(C)C)c3cc12 | 12.6 µM (active)
10 | CCOC(=O)CN1C(=O)/C(=C/c2c(F)cccc2Cl)Oc2ccccc21 | 12.6 µM (active)
11 | COc1ccc(/C=C2\CC/C(=C\c3ccc(OC)c(OC)c3)C2=O)cc1OC | 14.1 µM (active)
12 | Cc1sc(N/N=C/c2cccnc2)nc1-c1ccccc1 | 12.6 µM (active)
13 | COc1cnc(-c2ccccn2)nc1Oc1ccc(C(C)(C)C)cc1 | 2.51 µM (active)
14 | O=C(CCC1CCCCC1)NCCN1C2=NC[C@H](Cc3ccccc3)N2C[C@H]1Cc1ccc(O)cc1 | 6.31 µM (active)
15 | CSc1ccccc1OCc1cc(C(=O)NCCCn2nc(C)cc2C)no1 | 12.6 µM (active)
16 | O=c1cc(CSc2nc(NCc3ccccc3)c3ccccc3n2)nc2ccc(Cl)cn12 | 3.55 µM (active)
17 | Cc1cccc[n+]1CC(=O)c1ccc(NC(=O)c2ccccc2)cc1 | 5.01 µM (active)
18 | O=C(Nc1nnc(Cc2ccc(F)cc2)s1)Nc1ccccc1F | 12.6 µM (active)
19 | CCCNC(=O)c1nnsc1S(=O)(=O)c1ccc(Cl)cc1 | inactive
20 | COc1cccc(NC(=O)CSc2nc3ccccc3nc2N2CCCC2)c1 | 12.6 µM (active)
21 | COc1ccc(Cn2c(-c3ccc(Br)cc3)c[n+]3ccccc23)cc1 | 0.562 µM (active)
22 | Cc1ccc(/C=C/c2ccc(N(C)C)cc2)[n+](C)c1 | 0.501 µM (active)
23 | CCOc1cc([N+](=O)[O-])cc(/C=N/NC(=O)c2c(-c3ccccc3)noc2C)c1O | 14.1 µM (active)
24 | Cc1c(OCC(=O)NCc2cccnc2)ccc2c3c(c(=O)oc12)CCCC3 | 12.6 µM (active)
25 | COc1ccc(OC)c(NC(=O)c2nc(S(=O)(=O)Cc3ccccc3)ncc2Cl)c1 | inactive
26 | CCC(=O)Nc1ccc2c(c1)ncn2-c1ccccc1OC | 11.2 µM (active)
27 | COc1ccc(NC2=C(NC(C)=O)C(=O)c3ccccc3C2=O)cc1 | 3.16 µM (active)
28 | O=C(NC1CCN(Cc2ccccc2)CC1)C1CCN(c2nnc(-n3cccc3)s2)CC1 | 5.01 µM (active)
